# According to the supplement of paper PMC8728848:
# This is one part of a sample in which the strongest signals are shown more often than they occur.
# B1: PX14379D-pdi-530-26-530 (Parabacteroides distasonis) (protein)
# chain: DETVYDKLPADDFGQSTAELNALIGNSHNTMKKFWTEYMHLSECSGSMAVTPTRRGGDWYDGGQYREIYMHTWTSQTSRVKSAWKAATEAIGTCNEAIRKLQNSEILTEEEKAQDVADLRGVRAFWIYVMMDYWGNIPLLTEFHPTDKVFPGNSSRQEVFDWLIQEVEEIKDICPPATTENYGSFTQGAAYSLLAKLYLNAEAWGVTFSGNAYQKVIDNCDKVMAMGYILEPNWKDNFSVTNENSKEAILAATFSSSDTGNDGNVKNELHNNTLHYKDYLSLGITASGTWNGICAQPEYVRLFDEEDARLDGTFLTGLMIDKSTGKPIMTDHNNELNHTIDVNMIPGMEYDGTNWSAVEQHDGARCFKWEFASDLTSSMGNDFHIFRLADIYLMKAEALLRGGGSVSEATALVNTIRERGYGNSDHNYATVTLKEVQLERRLELAWEVYSRQDDIRFGCFTTGMWPQSNCERKADDYLKLLPVSQDAWQVNPNLKQNPGYAAFSK
# Assays:
# Assay in all cases: glycan array binding signal (z-score within array); higher = stronger binding
# Conditions in all cases: glycan notation: IUPAC condensed, linker removed
# [1] = biological target: Fuc(a1-2)Gal(b1-3)GalNAc(a1-3)[Fuc(a1-2)]Gal(b1-4)GlcNAc
# Procedure, shortened: (§1)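 From the Consortium for Functional Glycomics database, 3228 arrays were curated, keeping only those whose protein sequence was available. Binding is given as a within-array Z-score averaged across arrays sharing a protein sequence and across linkers. Negative Z-scores can be read as non-binding.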
# [2] = biological target: Fuc(a1-2)Gal(b1-4)GlcNAc(b1-2)Man(a1-3)[Fuc(a1-2)Gal(b1-4)GlcNAc(b1-2)Man(a1-6)]Man(b1-4)GlcNAc(b1-4)[Fuc(a1-6)]GlcNAc
# Procedure, shortened: as §1
# [3] = biological target: Fuc(a1-2)Gal(b1-4)[Fuc(a1-3)]GlcNAc(b1-2)[Fuc(a1-2)Gal(b1-4)[Fuc(a1-3)]GlcNAc(b1-4)]Man(a1-3)[Fuc(a1-2)Gal(b1-4)[Fuc(a1-3)]GlcNAc(b1-2)Man(a1-6)]Man(b1-4)GlcNAc(b1-4)GlcNAc
# Procedure, shortened: as §1
# [4] = biological target: Fuc(a1-2)Gal(b1-4)[Fuc(a1-3)]GlcNAc(b1-3)Gal(b1-4)[Fuc(a1-3)]GlcNAc(b1-3)Gal(b1-4)[Fuc(a1-3)]GlcNAc
# Procedure, shortened: as §1
# [5] = biological target: Fuc(a1-2)Gal6S(b1-3)GlcNAc6S
# Procedure, shortened: as §1
# [6] = biological target: Fuc(a1-2)[Gal(a1-3)]Gal(b1-4)GlcNAc(b1-2)Man
# Procedure, shortened: as §1
# [7] = biological target: Fuc(a1-3)GlcNAc
# Procedure, shortened: as §1
# [8] = biological target: Fuc(a1-3)[Gal(b1-4)]GlcNAc
# Procedure, shortened: as §1
# [9] = biological target: Fuc(a1-3)[GalNAc(b1-4)]GlcNAc
# Procedure, shortened: as §1
# [10] = biological target: Gal(a1-3)Gal(b1-3)[Fuc(a1-4)]GlcNAc(b1-2)Man(a1-3)[Gal(a1-3)Gal(b1-3)[Fuc(a1-4)]GlcNAc(b1-2)Man(a1-6)]Man(b1-4)GlcNAc(b1-4)GlcNAc
# Procedure, shortened: as §1
# [11] = biological target: Gal(a1-3)Gal(b1-4)Glc
# Procedure, shortened: as §1
# [12] = biological target: Gal(a1-3)[Gal(a1-4)]Gal(b1-4)GlcNAc
# Procedure, shortened: as §1
# [13] = biological target: Gal(b1-3)GlcNAc(b1-6)Gal(b1-4)GlcNAc
# Procedure, shortened: as §1
# [14] = biological target: Gal(b1-4)GlcNAc(b1-3)Gal(b1-3)GlcNAc
# Procedure, shortened: as §1
# [15] = biological target: Gal(b1-4)GlcNAc(b1-3)Gal(b1-4)GlcNAc(b1-2)Man(a1-3)[Gal(b1-4)GlcNAc(b1-3)Gal(b1-4)GlcNAc(b1-2)Man(a1-6)]Man(b1-4)GlcNAc(b1-4)GlcNAc
# Procedure, shortened: as §1
# [16] = biological target: Gal(b1-4)GlcNAc(b1-3)Gal(b1-4)GlcNAc(b1-3)Gal(b1-4)GlcNAc
# Procedure, shortened: as §1
# [17] = biological target: Gal(b1-4)GlcNAc(b1-3)Gal(b1-4)GlcNAc(b1-3)Gal(b1-4)GlcNAc(b1-2)Man(a1-3)[Gal(b1-4)GlcNAc(b1-3)Gal(b1-4)GlcNAc(b1-3)Gal(b1-4)GlcNAc(b1-2)Man(a1-6)]Man(b1-4)GlcNAc(b1-4)GlcNAc
# Procedure, shortened: as §1
# [18] = biological target: Gal(b1-4)GlcNAc(b1-3)Gal(b1-4)GlcNAc(b1-3)Gal(b1-4)GlcNAc(b1-3)Gal(b1-4)GlcNAc(b1-2)[Gal(b1-4)GlcNAc(b1-3)Gal(b1-4)GlcNAc(b1-3)Gal(b1-4)GlcNAc(b1-3)Gal(b1-4)GlcNAc(b1-6)]Man(a1-6)[Gal(b1-4)GlcNAc(b1-3)Gal(b1-4)GlcNAc(b1-3)Gal(b1-4)GlcNAc(b1-3)Gal(b1-4)GlcNAc(b1-2)Man(a1-3)]Man(b1-4)GlcNAc(b1-4)[Fuc(a1-6)]GlcNAc
# Procedure, shortened: as §1
# [19] = biological target: Gal(b1-4)GlcNAc(b1-3)Gal(b1-4)GlcNAc(b1-3)Gal(b1-4)GlcNAc(b1-3)Gal(b1-4)GlcNAc(b1-3)Gal(b1-4)GlcNAc(b1-2)[Gal(b1-4)GlcNAc(b1-3)Gal(b1-4)GlcNAc(b1-3)Gal(b1-4)GlcNAc(b1-3)Gal(b1-4)GlcNAc(b1-3)Gal(b1-4)GlcNAc(b1-6)]Man(a1-6)[Gal(b1-4)GlcNAc(b1-3)Gal(b1-4)GlcNAc(b1-3)Gal(b1-4)GlcNAc(b1-3)Gal(b1-4)GlcNAc(b1-3)Gal(b1-4)GlcNAc(b1-2)Man(a1-3)]Man(b1-4)GlcNAc(b1-4)[Fuc(a1-6)]GlcNAc
# Procedure, shortened: as §1
# [20] = biological target: Gal(b1-4)GlcNAc(b1-6)Gal(b1-4)GlcNAc
# Procedure, shortened: as §1
# [21] = biological target: Gal3S(b1-3)GlcNAc
# Procedure, shortened: as §1
# [22] = biological target: Gal3S6S(b1-4)GlcNAc6S
# Procedure, shortened: as §1
# [23] = biological target: GalNAc(b1-4)GlcNAc(b1-2)Man(a1-3)[GalNAc(b1-4)GlcNAc(b1-2)Man(a1-6)]Man(b1-4)GlcNAc(b1-4)GlcNAc
# Procedure, shortened: as §1
# [24] = biological target: GlcNAc(a1-4)Gal(b1-4)GalNAc
# Procedure, shortened: as §1
# [25] = biological target: GlcNAc(b1-3)Gal(b1-4)GlcNAc(b1-2)Man(a1-3)[GlcNAc(b1-3)Gal(b1-4)GlcNAc(b1-2)Man(a1-6)]Man(b1-4)GlcNAc(b1-4)[Fuc(a1-6)]GlcNAc
# Procedure, shortened: as §1
# [26] = biological target: GlcNAc(b1-3)Gal(b1-4)GlcNAc(b1-3)Gal(b1-4)GlcNAc(b1-2)Man(a1-3)[GlcNAc(b1-3)Gal(b1-4)GlcNAc(b1-3)Gal(b1-4)GlcNAc(b1-2)Man(a1-6)]Man(b1-4)GlcNAc(b1-4)GlcNAc
# Procedure, shortened: as §1
# [27] = biological target: GlcNAc(b1-3)Gal(b1-4)GlcNAc(b1-3)Gal(b1-4)GlcNAc(b1-2)Man(a1-3)[GlcNAc(b1-3)Gal(b1-4)GlcNAc(b1-3)Gal(b1-4)GlcNAc(b1-2)Man(a1-6)]Man(b1-4)GlcNAc(b1-4)[Fuc(a1-6)]GlcNAc
# Procedure, shortened: as §1
# [28] = biological target: GlcNAc6S(b1-3)Gal(b1-4)GlcNAc
# Procedure, shortened: as §1
# [29] = biological target: Kdn(a2-3)Gal(b1-3)GlcNAc
# Procedure, shortened: as §1
# [30] = biological target: Man(a1-2)Man(a1-3)[Man(a1-6)]Man(a1-6)[Man(a1-2)Man(a1-3)]Man(b1-4)GlcNAc(b1-4)GlcNAc
# Procedure, shortened: as §1
binder,measurement,setting,value
B1,glycan array binding signal (z-score),[1],-1.42
same,glycan array binding signal (z-score),[2],-0.233
same,glycan array binding signal (z-score),[3],-0.436
same,glycan array binding signal (z-score),[4],2.52
same,glycan array binding signal (z-score),[5],2.88
same,glycan array binding signal (z-score),[6],1.09
same,glycan array binding signal (z-score),[7],-0.715
same,glycan array binding signal (z-score),[8],-0.689
same,glycan array binding signal (z-score),[9],-0.221
same,glycan array binding signal (z-score),[10],2.48
same,glycan array binding signal (z-score),[11],-0.838
same,glycan array binding signal (z-score),[12],4.67
same,glycan array binding signal (z-score),[13],-1.22
same,glycan array binding signal (z-score),[14],-1.08
same,glycan array binding signal (z-score),[15],2.97
same,glycan array binding signal (z-score),[16],-0.298
same,glycan array binding signal (z-score),[17],1.92
same,glycan array binding signal (z-score),[18],3.06
same,glycan array binding signal (z-score),[19],1.59
same,glycan array binding signal (z-score),[20],0.063
same,glycan array binding signal (z-score),[21],-0.593
same,glycan array binding signal (z-score),[22],2.52
same,glycan array binding signal (z-score),[23],2.64
same,glycan array binding signal (z-score),[24],-0.622
same,glycan array binding signal (z-score),[25],0.749
same,glycan array binding signal (z-score),[26],2.91
same,glycan array binding signal (z-score),[27],2.19
same,glycan array binding signal (z-score),[28],0.56
same,glycan array binding signal (z-score),[29],-0.752
same,glycan array binding signal (z-score),[30],-1.26
